As a reminder, the viability is a read-out of living cells in per cent, often relative to untreated cells.

Test [1] in a line: liver-stage malaria parasite growth inhibition, primary screen, cell-based, HepG2, luciferase luminescence, HepG2 viability (AID 624349; in the data active = parasite load remaining mostly below about 12%, no sharp cut-off; inactive = mostly above about 10%;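 also: 100% = mean of DMSO negative control wells on the same plate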). Particulars: P. berghei liver stage in HepG2, luciferase luminescence, concentration not given here; parasite load remaining: stronger effect = lower value; viability: measured here: HepG2 viability without parasites.
A short description of test [2]: stimulators of nuclear beta-catenin in C2C12, primary screen, imaging, WNT3A-conditioned medium, mouse C2C12, NPC library (AID 1117326; in the data active = nuclear beta-catenin stimulation mostly above about 4.2%, no sharp cut-off; inactive = mostly below about 10%). As to conditions: stronger effect = higher value.
Test [3] in a line: stimulators of insulin release from INS-1E, primary screen, cell-based, 5 mM glucose, NPC library (AID 1117329). Particulars: rat INS-1E insulin secretion, at 10 µM, stronger effect = higher value.
Test [4] can be described thus: growth inhibition of GSK3B-pretreated HCT116 cells – cell-based, CellTiter-Glo, 0.2 to 20 µM (AID 1117336;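 active = compounds lowering colon cancer cell viability after pretreatment blocking the GSK3B kinase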). Particulars: HCT116 viability after GSK3B inhibitor, at 20 µM, stronger effect = higher value.
Test [5] can be described thus: inhibition of endothelial tube formation, primary screen, imaging, VEGF stimulated, CD31 staining, tube area, NPC library (AID 1117340;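 active = compound that reduces growth-factor-driven endothelial tube area in a mixed cell culture, no cutoff stated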). Particulars: VEGF-stimulated ADSC/ECFC co-culture, at 10 µM, stronger effect = higher value.
Test [6] is described as follows: glucagon-like peptide 1 release enhancers, primary assay, NCI-H716 cell line, NPC library (AID 1117341;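 active = compound raises GLP1 secretion from the human gut endocrine cells, with no numeric limit stated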). As to conditions: NCI-H716 cells, at 10 µM, stronger effect = higher value.
The nature of test [7]: HCT116 colon cancer cell growth inhibition, primary screen, CellTiter-Glo luminescence, NPC library (AID 1117342;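 active = compounds that lower survival of HCT116 colon cancer cells in the luminescence readout, no numeric limit stated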). Particulars: at 20 µM (top of the series). (In general: Cellular ATP, detected with luciferase, serves as a proxy for viable cell number.)
The nature of test [8]: CellTiter-Glo luminescent readout of SW480 viability loss, NPC library primary (AID 1117343;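 active = compounds that lower viability of the colon cancer cells in the luminescence readout, with no numeric limit stated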). As to conditions: CellTiter-Glo luminescence; at 20 µM (top of the series) unless noted.
Test [9] is described as follows: decreased DLD-1 cellular survival, CellTiter-Glo luminescent readout, NPC compound collection, primary HTS (AID 1117346;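 active = compounds that lower survival of DLD-1 colon cancer cells in the luminescence readout, no cutoff given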). As to conditions: DLD-1 viability, CellTiter-Glo luminescence; at 20 µM (top of the series).
Test [10] can be described thus: sensitizers of A549 cells to miR-34 induction, primary screen, imaging, A549 dox-inducible miR-34, nuclei and caspase counts (AID 1347080;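 active = compounds whose cell count with miR-34 switched on is under 0.7 times the count with it off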). Particulars: A549 miR-34 inducible, Hoechst nuclei count, 48 h.
The target in test [11] is NAD(+) hydrolase SARM1 (Homo sapiens) (UniProt Q6SZW1). The test can be described thus: SARM1 TIR NADase inhibitors, cell lysate, NAD-Glo luminescence (AID 1508614;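 active = compound whose remaining NAD level is above about 45 nM, limit read from the data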;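 also: higher remaining NAD means stronger inhibition of SARM1 NADase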). Particulars: SAM-TIR HEK293T lysate NADase, at 1 µM, stronger effect = higher value.
Sequence of NAD(+) hydrolase SARM1 (Homo sapiens) (Q6SZW1 whole entry, looked up, the tested form may be a part): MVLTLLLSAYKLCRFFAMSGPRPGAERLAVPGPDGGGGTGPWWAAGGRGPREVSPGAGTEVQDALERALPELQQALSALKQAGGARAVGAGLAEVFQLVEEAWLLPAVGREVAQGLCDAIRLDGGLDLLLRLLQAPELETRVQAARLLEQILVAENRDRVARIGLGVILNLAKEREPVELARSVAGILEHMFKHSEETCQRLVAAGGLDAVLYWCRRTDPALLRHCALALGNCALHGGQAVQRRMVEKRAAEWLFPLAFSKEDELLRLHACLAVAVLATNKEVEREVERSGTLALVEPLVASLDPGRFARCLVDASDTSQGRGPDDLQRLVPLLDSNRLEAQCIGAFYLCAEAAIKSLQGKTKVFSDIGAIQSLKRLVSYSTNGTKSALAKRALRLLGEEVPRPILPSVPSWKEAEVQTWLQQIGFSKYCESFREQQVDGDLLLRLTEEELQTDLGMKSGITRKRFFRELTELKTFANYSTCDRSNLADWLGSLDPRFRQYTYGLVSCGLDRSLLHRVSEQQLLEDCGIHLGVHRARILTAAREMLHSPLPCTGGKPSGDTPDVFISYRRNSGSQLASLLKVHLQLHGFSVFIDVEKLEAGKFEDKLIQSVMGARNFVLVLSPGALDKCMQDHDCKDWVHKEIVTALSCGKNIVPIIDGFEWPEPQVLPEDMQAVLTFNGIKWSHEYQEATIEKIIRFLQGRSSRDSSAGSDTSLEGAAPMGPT
The target in test [12] is Mitogen-activated protein kinase 7 (Homo sapiens) (UniProt Q13164). The test is described as follows: ERK5 transactivation activators in reporter cells, primary screen, cell-based, HTS (AID 1508626;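 active = luciferase signal above three times the same-plate solvent-only control wells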;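 also: luciferase driven by Gal4-ERK5 fusion binding five Gal4 sites before minimal TATA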). Particulars: HeLa Gal4-ERK5 transactivation, 18 h, at 5 µM, stronger effect = higher value.
Sequence of Mitogen-activated protein kinase 7 (Homo sapiens) (Q13164 whole entry, looked up, the tested form may be a part): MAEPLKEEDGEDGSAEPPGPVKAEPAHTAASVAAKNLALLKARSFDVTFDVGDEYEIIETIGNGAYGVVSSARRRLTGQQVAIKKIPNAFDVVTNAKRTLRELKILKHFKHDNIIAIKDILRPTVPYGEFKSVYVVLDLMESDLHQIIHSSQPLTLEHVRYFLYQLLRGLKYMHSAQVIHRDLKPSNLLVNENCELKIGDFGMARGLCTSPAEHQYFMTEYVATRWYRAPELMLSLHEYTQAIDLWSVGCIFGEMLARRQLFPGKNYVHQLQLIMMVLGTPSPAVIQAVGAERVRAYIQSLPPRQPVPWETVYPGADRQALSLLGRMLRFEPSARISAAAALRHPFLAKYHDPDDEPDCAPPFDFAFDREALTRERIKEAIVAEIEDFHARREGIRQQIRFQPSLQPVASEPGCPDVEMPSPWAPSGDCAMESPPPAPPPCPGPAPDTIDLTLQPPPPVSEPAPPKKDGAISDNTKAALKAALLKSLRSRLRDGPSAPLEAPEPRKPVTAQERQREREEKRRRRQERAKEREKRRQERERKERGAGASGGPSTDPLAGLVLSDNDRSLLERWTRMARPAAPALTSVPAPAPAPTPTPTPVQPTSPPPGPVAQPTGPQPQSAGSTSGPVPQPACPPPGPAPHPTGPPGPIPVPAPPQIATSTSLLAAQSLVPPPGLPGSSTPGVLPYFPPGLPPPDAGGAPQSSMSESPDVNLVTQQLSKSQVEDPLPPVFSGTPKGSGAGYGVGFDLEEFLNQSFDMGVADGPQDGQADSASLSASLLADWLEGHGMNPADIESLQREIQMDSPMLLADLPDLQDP
The nature of test [13]: hESC survival regulators, cell-based (AID 493140; call rule not given here;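 also: cells exposed to compounds for four days before counting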). As to conditions: human embryonic stem cell survival screen; stronger effect = higher value.
Test [14] in a line: survival rescue of mitochondrial mutant cells in low glucose, primary screen, MELAS cybrids, Rieske KO mouse fibroblasts, CellTiter-Glo (AID 1508586;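 active = mean z-score across replicates of 1.96 or higher in either the MELAS or the Rieske mutant cell line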;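 also: z relative to plate mean and SD of compound and empty wells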).
The mark [15] stands for this setting: stronger effect = lower value, cell number ratio, induced over uninduced.
The mark [16] stands for this setting: measured here: relative caspase fold change +Dox/-Dox.
[17] abbreviates: measured here: total cells with miR-34 induction, stronger effect = lower value.
Setting [18] is: measured here: total cells without miR-34 induction.
[19] abbreviates: MELAS cybrid survival, CellTiter-Glo 48 h, stronger effect = higher value.
Setting [20] is: Rieske KO mouse fibroblast survival, CellTiter-Glo 72 h.

Structures are written as SMILES. Several values for one entry are separate records, joined by “and”; a condition that tells them apart may be missing. Identical values can stand only once. Activity calls are given as the source filed them.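 The calls were made as follows, unless noted: active = compound raises insulin release from rat beta cells at 5 mM glucose, no numeric limit stated; inactive = the rest.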

Consider `O=C1[O][Bi][O]c2ccccc21`, for which the parasite load remaining in [1] is 39.8% (inactive). The viability in test [1] turned out to be 103%. Besides, the nuclear beta-catenin stimulation was 0.6% (inactive) in [2] (at 10 µM) and 0.8% in test [2] (stimulation, at 2 µM). Also, the insulin secretion stimulation in test [3] is 2.7% (inactive). Further, the viability decrease in test [4] is 13.3% (inactive). The tube area decrease in test [5] was -3.4% (inactive). For the same compound, the GLP1 secretion stimulation in test [6] was 1.9% (inactive). Besides, in test [7], the inhibition of viability was 14% (inactive). Besides, the results for the viability decrease (inhibition) in [8] and in test [9] were 28.1% (inactive) and 3.2% (inactive), respectively. In addition, the figures for the fold change in test [10] (setting [15]) and in [10] (setting [16]) were 0.887 (inactive) and 3.11, respectively. The figures for the cell count in test [10] (setting [17]) and in [10] (setting [18]) were 12000 and 13500, respectively. Further, the remaining NAD in test [11] was 52 nM (active). Moreover, in test [12], the luciferase signal was 60 AU (inactive).
In the case of `CC(C(=O)O)c1ccc(C(=O)c2ccccc2)s1` (stereo not given), the survival in test [13] is 11.3 (inactive). Also, the parasite load remaining in test [1] was 86.4% (inactive) and 106% (inactive). In addition, the viability in [1] was 112% and 75.4%. For the same compound, the nuclear beta-catenin stimulation in test [2] (at 10 µM) was 0.5% (inactive); in test [2] (stimulation, at 2 µM) it was 0.1%. Also, in test [3], the insulin secretion stimulation is -2% (inactive). Moreover, in test [4], the viability decrease is 4.35% (inactive). In addition, the tube area decrease in [5] was 4% (inactive). The GLP1 secretion stimulation in test [6] is -4.7% (inactive). For the same compound, the inhibition of viability in test [7] is 7.4% (inactive). Also, the values for the viability decrease (inhibition) in [8] and in [9] were 37.4% (inactive) and 10.6% (inactive), respectively. Besides, the results for the fold change in test [10] (setting [15]) and in test [10] (setting [16]) were 0.849 (inactive) and 1.29, respectively. The figures for the cell count in [10] (setting [17]) and in [10] (setting [18]) were 9200 and 10800, respectively. Further, the z-score is -0.736 (inactive) in test [14] (setting [19]) and -0.23 in [14] (setting [20]).
For the compound `CCCCN1C[C@H](O)[C@@H](O)[C@H](O)[C@H]1CO`, in test [1], the parasite load remaining is 45.7% (inactive). For the same compound, the viability in test [1] came out at 77.5%. Further, the nuclear beta-catenin stimulation in [2] (at 10 µM) is 2.8% (inactive); in [2] (stimulation, at 2 µM), 0.2%. Besides, in test [3], the insulin secretion stimulation is -1.2% (inactive). Moreover, the viability decrease in test [4] was -13.2% (inactive). The tube area decrease in test [5] is 8.1% (inactive). Also, the GLP1 secretion stimulation in [6] was -0.1% (inactive). Further, the inhibition of viability in test [7] is -0.5% (inactive). Besides, the results for the viability decrease (inhibition) in [8] and in [9] were 23.4% (inactive) and 3.5% (inactive), respectively. Besides, the figures for the fold change in test [10] (setting [15]) and in test [10] (setting [16]) were 0.88 (inactive) and 0.958, respectively. Besides, the cell count in test [10] (setting [17]) amounted to 9280; in test [10] (setting [18]), 10500. The z-score in test [14] (setting [19]) was 0.308 (inactive); in test [14] (setting [20]), -0.247.
Turning to `OC[C@@H](O)[C@@H](O[C@@H]1O[C@H](CO)[C@H](O)[C@H](O)[C@H]1O)[C@H](O)[C@@H](O)CO`, the nuclear beta-catenin stimulation was 2% (inactive) in [2] (at 10 µM) and 0.9% in test [2] (stimulation, at 2 µM). In addition, in test [3], the insulin secretion stimulation is 2.3% (inactive). Moreover, in [4], the viability decrease was 22.6% (inactive). Besides, in test [5], the tube area decrease is -0.6% (inactive). In test [6], the GLP1 secretion stimulation was -0.5% (inactive). In addition, the inhibition of viability in [7] was 6.7% (inactive). Further, the viability decrease (inhibition) in test [8] was 20% (inactive); in [9], 3.4% (inactive). The fold change was 0.928 (inactive) in test [10] (setting [15]) and 0.884 in test [10] (setting [16]). Also, the cell count in test [10] (setting [17]) came out at 8700; in test [10] (setting [18]) it was 9370. Also, the remaining NAD in test [11] was 10 nM (inactive). For the same compound, in [12], the luciferase signal is 56 AU (inactive).
As for `CCOC(=O)Nc1ccc2c(c1)N(C(=O)CCN1CCOCC1)c1ccccc1S2`, the survival in [13] is 4.83 (inactive). Further, in [1], the parasite load remaining was 99.9% (inactive). For the same compound, the viability in test [1] stood at 97.4%. In addition, the nuclear beta-catenin stimulation was -0.6% (inactive) in test [2] (at 10 µM) and 1.1% in test [2] (stimulation, at 2 µM). In test [3], the insulin secretion stimulation was 1.7% (inactive). Moreover, in test [4], the viability decrease was -14.2% (inactive). For the same compound, the tube area decrease in [5] was 4% (inactive). For the same compound, the GLP1 secretion stimulation in test [6] is -2.4% (inactive). The inhibition of viability in test [7] was 15.2% (inactive). The viability decrease (inhibition) was 17.8% (inactive) in test [8] and -16.3% (inactive) in [9]. For the same compound, the fold change in [10] (setting [15]) was 0.922 (inactive); in [10] (setting [16]) it was 1.07. Moreover, the cell count came to 8790 in [10] (setting [17]) and 9540 in [10] (setting [18]). For the same compound, the z-score in [14] (setting [19]) was 0.935 (inactive); in [14] (setting [20]) it was 0.145.

Source of the values: PubChem BioAssay.
